SMILES strings stand for the structures. In all, about 320,000 compounds went through this assay and about 2,100 (0.66%) were called active. Inconclusive results (about 53%) are left out. Calls come from the whole dose curve; as a rule, active = well fitted inhibition curve with a large enough effect in the signal ratio, with a control signal flat (not every such curve was filed as active); inconclusive = small, poorly fitted or top-dose-only effect, or effect the other way, or a change in a side signal; inactive = flat fitted curve, though single readings scatter; the % refers to the signal ratio. The sample as a whole holds a higher share of actives than the screen did.

The record followed here is PubChem BioAssay AID2685 (National Center for Advancing Translational Sciences (NCATS), 2010).
Potency is the fitted concentration of half-maximal effect.

The nature of the assay: qHTS Assay for Lipid Storage Modulators in Drosophila S3 Cells.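 For cell number change: cells counted by Cell Tracker Red CMTPX staining in the red channel.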 For lipid storage change, negative = inhibition: % is set by controls: 0 for no effect and ±100 for the full control effect. To be noted: BODIPY lipid droplet fluorescence, 18-24 h, cells fed with added oleic acid; cell number change: measured here: cell count max response; series mostly up to 46.1 µM. In a few lines: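 Drosophila S3 cells loaded with oleic acid (400 uM, as added) and compounds at several concentrations; lipid droplets imaged by 488-nm laser-scanning cytometry, 500–530 nm intensity and object ratio to cell channel. Percent activity normalized to 20 uM Triacsin C.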
On the technique in general: In qHTS, concentration-response curves come from the screen itself.
On to `COc1ccc(CN2C(=O)c3cccnc3C2=O)cc1S(=O)(=O)NC1CCCCC1C` (configuration not stated), for which the Potency result was “inactive” and the cell number change was -3.23%.

In the case of `Cc1cccc(C(=O)N/N=C/c2ccncc2)c1`, the Potency entry is “inactive” and the cell number change turned out to be -0.828%.

As for `O=S(=O)(Nn1cnnc1)c1ccc2ccccc2c1`, the Potency result was “inactive” and the cell number change was -5.21%.

As to `O=c1[nH]cnc2scc(-c3ccccc3)c12`, the Potency result is “inactive” and the cell number change came out at -0.547%.

For the molecule `CCCN1CCc2c(sc(NC(=S)NC(=O)c3ccccc3)c2C#N)C1`, the Potency entry is “inactive” and the cell number change was 3.88%.

Consider `CNC(C)C#Cc1ccc2oc3cccc(OC)c3c(=O)c2c1` (configuration not stated), for which the Potency entry is “inactive” and the cell number change is 16.5%.

For `c1ccc(-c2nnc(-c3ccccc3)o2)cc1`, the Potency entry is “inactive” and the cell number change was 0.828%.

Turning to `Cc1cc(C)c2c(N)c(C(=O)Nc3ccc(C)c(C)c3)sc2n1`, the Potency result was “inactive” and the cell number change is -1.35%.

Regarding `CCc1nn(CCCC(=O)N2CCN(c3cccc(C)c3C)CC2)c(=O)c2cc3occc3n12`, the Potency entry was “inactive”.

As to `CC1=C(C)CC(C(=O)NCCc2ccccc2)C(C(=O)O)C1` (configuration not stated), the Potency was 6.51 µM (active).

With `CSc1ccccc1NC(=O)CN(c1cc(C)cc(C)c1)S(C)(=O)=O`, the Potency result is “inactive”.

Consider `O=C(/C=C/c1ccco1)c1ccc(NC(=O)C23CC4CC(CC(C4)C2)C3)cc1`, for which the Potency is 16.4 µM (active) and the cell number change was -23.6%.

Take `CCCCn1c(-c2cccc(C)c2)nc2cc3[nH]c(=O)c(C(C)C)nc3cc21`: the Potency result is “inactive” and the cell number change was -25.6%.

As for `O=c1[nH]c2ccccc2nc1C(F)(F)F`, the Potency result was “inactive” and the cell number change was 17.1%.

Regarding `CC1=CC(C)(C)N(C(=O)CSc2nnc(N)s2)c2cc(C)c(C)cc21`, the Potency result is “inactive” and the cell number change is 6.05%.

As to `CCn1c(CSc2nc3ccccc3s2)nnc1SCC(=O)NCC(=O)OC`, the Potency was 25.9 µM (active) and the cell number change is -13.2%.

On to `CCCc1cc2c(=O)c(-c3ccccn3)c(C)oc2cc1O`, for which the Potency entry is “inactive” and the cell number change was found to be -9.21%.

For `CC(OC(=O)CCCc1nc2ccccc2s1)C(N)=O` (configuration not stated), the Potency was 23.1 µM (active) and the cell number change is 18.5%.

For the molecule `CC(C)(C)CC(=O)Nc1nn[nH]n1`, the Potency entry was “inactive” and the cell number change came out at -2.51%.

Regarding `CCCCOc1ccc(C(=O)N2CCNC(=O)C2CC(=O)OC(C)C)cc1` (configuration not stated), the Potency result was “inactive” and the cell number change was 7.09%.

`Cc1cc(C(=O)N(C)Cc2c(F)cccc2Cl)c2ccccc2n1`: the Potency is 5.17 µM (active) and the cell number change was -7.26%.

As to `CCOC(=O)CSc1[nH]c(=O)cc(C)c1C#N`, the Potency entry is “inactive” and the cell number change was 23.9%.

As for `Cc1ccc(-c2csc(NC(=O)CN3CCC(C(N)=O)CC3)n2)cc1`, the Potency entry is “inactive” and the cell number change was -18.5%.

On to `CC(C)c1c(C(=O)N/N=C/c2cccc(OCc3ccc(F)cc3)c2)nnn1-c1nonc1N`, for which the Potency result was “inactive” and the cell number change amounted to 11.8%.

In the case of `Cc1ccccc1CN(C)C(C)C(=O)NCc1ccccc1` (configuration not stated), the Potency result is “inactive” and the cell number change was 16.8%.

Take `CCCNC(=O)c1oc2ccc3c(c2c1C)C(O)CC(C)(C)O3` (configuration not stated): the Potency entry is “inactive” and the cell number change stood at 11.7%.

In the case of `O=C(NS(=O)(=O)Oc1cccc(Cl)c1Cl)OC[C@@H]1CCCN2CCCCC12` (some centres not stated), the Potency result is “inactive” and the cell number change is -10.2%.

In the case of `CCOC(=O)C1=C(CN2CCN(C(=O)c3ccco3)CC2)NC(=O)NC1c1ccc(F)cc1` (configuration not stated), the Potency entry is “inactive” and the cell number change stood at -24.3%.

In the case of `CCC(Sc1nc2ccc(C)cc2[nH]1)C(=O)O` (configuration not stated), the Potency was 14.6 µM (active) and the cell number change was 14.5%.

For `COc1ccc(S(=O)(=O)Oc2ccc(C(=S)N3CCOCC3)cc2OC)cc1`, the Potency entry is “inactive” and the cell number change came to -13.8%.

Consider `CCc1ccccc1NC(=O)c1cnc2n(c1=O)CCS2`, for which the Potency entry is “inactive” and the cell number change stood at -5.43%.

With `CC(=O)c1cccc(OCC(=O)Nc2cc(S(=O)(=O)N3CCOCC3)ccc2N2CCCC2)c1`, the Potency entry is “inactive” and the cell number change stood at -28.5%.

As to `NC(=O)C1CCN(CC(=O)Nc2ccccn2)CC1`, the Potency entry was “inactive”.

Consider `Cc1ccc(C(=O)CCC(=O)OCC(=O)N(CC(C)C)c2c(N)n(Cc3ccccc3)c(=O)[nH]c2=O)cc1`, for which the Potency result was “inactive” and the cell number change is 20.5%.

With `CCN(C(=O)COC(=O)COc1ccc2c(C)cc(=O)oc2c1)C1CCS(=O)(=O)C1` (configuration not stated), the Potency is 0.0461 µM (active) and the cell number change was -49.7%.

For the molecule `CN(C)CCNC(=O)c1sc2nc(-c3ccccc3)cc(C(F)(F)F)c2c1N`, the Potency entry is “inactive” and the cell number change is -18.7%.

Consider `COC(=O)c1ccc(NC(=O)CCNS(=O)(=O)c2cccc3nonc23)cc1`, for which the Potency result is “inactive” and the cell number change was 6.69%.

On to `CS(=O)(=O)N1CCC(C(=O)N2CCN(c3ccccc3F)CC2)CC1`, for which the Potency entry was “inactive” and the cell number change stood at 9.98%.

In the case of `Cc1ccc(NC(=O)OCc2cc(-c3ccccc3)on2)cc1`, the Potency entry is “inactive” and the cell number change was 4.96%.

Turning to `Cc1ccc2nc(/C(C#N)=C\c3ccc(Oc4ccc(C(F)(F)F)cc4[N+](=O)[O-])cc3)[nH]c2c1`, the Potency result is “inactive” and the cell number change is 1.55%.

Take `C/C(=N\NC(=O)c1nn(C)c(C)c1Br)c1ccc(NC(=O)C2CCCC2)cc1`: the Potency result is “inactive” and the cell number change was -25.5%.

Take `O=C(Nc1ccccc1C(=O)Nc1ccccn1)c1cccc([N+](=O)[O-])c1`: the Potency entry was “inactive” and the cell number change stood at 6.61%.

`COc1cccc(NC(=O)CCNS(=O)(=O)c2ccc3c(c2)CC(C)N3C(=O)C2CC2)c1` (configuration not stated): the Potency entry is “inactive” and the cell number change came to 4.78%.

As for `CC(C)n1c(SCC(=O)N2CCCCC2)nc2c1c(=O)n(C)c(=O)n2C`, the Potency is 0.116 µM (active) and the cell number change was determined as -23%.

Take `CN(C)CC(C)(C)CNS(=O)(=O)c1ccc(Cl)c(Cl)c1`: the Potency was 23.1 µM (active) and the cell number change is -9.4%.

Take `COc1ccc(C(=O)NC2CCCCCC2)cc1S(=O)(=O)Nc1ccc(Br)cc1`: the Potency result was “inactive” and the cell number change turned out to be -11.3%.

For the molecule `Cc1ccccc1COC(=O)c1nn(-c2ccccc2)nc1N`, the Potency result is “inactive” and the cell number change was 3.63%.

Regarding `O=C1CC(C(=O)Nc2cc(Cl)ccc2Cl)n2ncnc2N1` (configuration not stated), the cell number change is -2.1% and the lipid storage change, negative = inhibition was 6.51% [at 9.22 µM] (inactive).

On to `NC(=O)c1nsc(C(=O)N(CC(=O)NC2CCCCC2)c2ccc(Cl)cc2)c1N`, for which the Potency is 14.6 µM (active) and the cell number change was -2.56%.

For `Fc1ccccc1C(c1nnnn1C1CCCC1)N1CCN(Cc2ccccc2)CC1` (configuration not stated), the Potency entry is “inactive” and the cell number change is -15.7%.

Consider `COc1cc2c(cc1OC)C(c1ccccc1)N(C(=O)c1cccc(S(C)(=O)=O)c1)CC2` (configuration not stated), for which the Potency entry was “inactive” and the cell number change came to 14.6%.

Consider `COc1ccc(OC)c(NC(=O)CN2C(=O)C(=O)N(Cc3ccccc3)C2=O)c1`, for which the Potency was 2.31 µM (active) and the cell number change is -12.4%.

`CSc1cccc(NC(=O)C2CC(=O)N(Cc3ccccc3)C2)c1` (configuration not stated): the Potency entry was “inactive” and the cell number change was 8.1%.

As to `O=C(C1CC(=O)N(c2ccc(Cl)cc2)C1)N1CCC(c2nc3ccccc3[nH]2)CC1` (configuration not stated), the Potency entry was “inactive”.

As to `CCCOc1ccccc1/C=C1\SC(N)=NC1=O`, the Potency result was “inactive” and the cell number change amounted to 13.8%.

For `O=C(C1CCCN(Cc2ccc(Cl)cc2)C1)N1CCCCC1` (configuration not stated), the Potency entry was “inactive” and the cell number change is 22.8%.
